# Shown are actives, neighbours in structure and some others; about 3.6% of the full set was active somewhere.
# NTMT1 inh: Primary qHTS for Inhibitors of N-terminal methyltransferase 1 (NTMT1): MTaseGlo Assay; NTMT1 MTase-Glo SAH luminescence, purified enzyme; Potency, µM (top dose mostly 114 µM), actives largely listed as inhibitors; N-terminal Xaa-Pro-Lys N-methyltransferase 1 (Homo sapiens), Q9BV86; hit rate 2.5% among 59,000; note: nearly all actives have a fitted effect of over 65% in size
# GALC G270D up: A Novel Cell-Based Assay to Identify Small Molecules for B -Galactocerebrosidase; hit rate 0.1% among 45,000; P54803; AID 1159614, 2016; 145M-Twi-hGALC-G270D cells (Twitcher mouse brain line with human GALC G270D), HMU-beta-Gal fluorescence, 48 h; Potency, µM (titrated, usually from 57.5 µM), usual class: activators; note: nearly all actives have a fitted effect of over 65% in size
# Target sequence (P54803 whole entry G286D): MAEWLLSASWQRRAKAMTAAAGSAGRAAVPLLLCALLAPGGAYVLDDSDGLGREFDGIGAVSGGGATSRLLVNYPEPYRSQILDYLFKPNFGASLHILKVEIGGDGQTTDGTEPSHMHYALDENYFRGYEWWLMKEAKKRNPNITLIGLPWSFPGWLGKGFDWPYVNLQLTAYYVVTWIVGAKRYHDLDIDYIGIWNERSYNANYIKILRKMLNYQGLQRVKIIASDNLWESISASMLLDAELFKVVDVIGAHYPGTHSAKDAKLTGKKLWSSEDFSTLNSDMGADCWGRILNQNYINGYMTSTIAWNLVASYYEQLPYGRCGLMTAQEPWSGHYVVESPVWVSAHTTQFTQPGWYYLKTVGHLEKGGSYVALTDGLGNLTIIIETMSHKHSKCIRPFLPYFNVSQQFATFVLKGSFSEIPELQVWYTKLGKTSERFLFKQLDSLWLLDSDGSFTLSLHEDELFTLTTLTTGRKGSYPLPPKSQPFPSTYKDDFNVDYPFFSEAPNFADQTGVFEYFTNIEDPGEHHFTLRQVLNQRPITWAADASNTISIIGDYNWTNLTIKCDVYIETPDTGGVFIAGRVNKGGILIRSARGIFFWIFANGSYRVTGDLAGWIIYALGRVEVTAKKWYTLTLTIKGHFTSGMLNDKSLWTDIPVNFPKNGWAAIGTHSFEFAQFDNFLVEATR
#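 Live 145M-Twi cells (Twitcher mouse brain-derived, GALC-null) stably expressing human GALC-G270D, with a wild-type GALC line, were compound-treated. Residual GALC activity was then read as fluorescence from 0.1 mM final HMU-β-gal at pH 5.2; higher signal means activation.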
# SKOV3 invasion: Primary qHTS assay for Inhibitors of ovarian cancer metastasis using an organotypic tumor microenvironment (TME) model; Potency, µM (doses to about 45.8 µM), actives largely listed as inhibitors; SKOV3ip1-GFP adhesion/invasion on 3D omental model, fluorescence; hit rate 0.1% among 46,000; note: nearly all actives have a fitted effect of over 65% in size
#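 qHTS, 4-pt dose (0.36-46 umol/L); SKOV3ip1-GFP, 1,200 cells/well, no FBS; primary omental fibroblast/mesothelial co-culture 48 h pre-grown; 2 h RT + 16 h 37 C; PBS wash, 4% PFA; GFP count 488/509 nm.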
# mTORC1 inh: Acumen qHTS Assay for Inhibitors of the mTORC1 Signaling Pathway in MEF (Tsc2-/-, p53-/-) Cells: Sytravon; Tsc2-/- p53-/- MEF, phospho-rpS6 immunofluorescence/PI, 24 h; Potency, µM (titrated, usually from 38.3 µM), hits mostly inhibitors; hit rate 0.78% among 44,000; note: nearly all actives have a fitted effect of over 50% in size
#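 Cell-based qHTS: Tsc2-/- p53-/- MEF, 24 h cpd, 37 °C; fix/perm, anti-phospho-S6 Alexa-488 + PI; Acumen 488 nm scan; pS6/PI ratio, % positive cells; rapamycin 7.5 nM = inhibition ref; PI count = viability.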
# PMP22 txn prim: Cell-based coincidence reporter assay to measure PMP22 gene transcription in S16 Pmp22-F2sN cells - Primary screen. hit rate 2% among 43,000. Potency, µM (titrated, usually from 57.5 µM), hits mostly inhibitors. S16 Pmp22-F2sN Schwann cells, FLuc/NLuc coincidence luminescence, 24 h. AID 1508649, 2021; active = clear falling dose curves in both reporters; inconclusive = both reporters move, but less clearly or upward; inactive = either reporter flat; the % is the NLuc reporter signal
#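 Reporter cells (S16 Pmp22-F2sN, 500–1,000 per well) exposed to compounds for 24 h, 37C, 5% CO2; lysis with FLuc read after 10 min, then Stop&Glo and NLuc read after 10 min.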
# S16 viability: Cell viability qHTS assay in S16 Pmp22-F2sN cells; Potency, µM (doses to about 57.5 µM), hits mostly cytotoxic; hit rate 0.48% among 43,000; S16 Pmp22-F2sN Schwann cells viability, CellTiter-Glo, 24 h; note: nearly all actives have a fitted effect of over 65% in size
#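 S16 Pmp22-F2sN Schwann cells (500-1,000/well) in phenol-red-free DMEM with 10% FBS received 23 nL compound by pin tool for 24 h at 37 °C. Viability was then read as CellTiter-Glo luminescence after 15 min at room temperature.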
# NLuc saturating: Biochemical NLuc saturation counterscreen for small molecule modulators of PMP22 gene expression - Nano-Glo assay | shares compounds with PMP22 txn prim | Secreted NLuc enzyme (filtered S16 cell medium), Nano-Glo luminescence | Potency, µM (doses to about 57.5 µM), usual class: inhibitors | hit rate 4% among 690
# NLuc Km counter: Biochemical coelenterazine-based NLuc counterscreen for small molecule modulators of PMP22 gene expression - Km assay; secreted NLuc enzyme, coelenterazine luminescence, Km conditions; AID 1508639, 2021; hit rate 5% among 690; shares compounds with PMP22 txn prim; Potency, µM (series often up to 57.5 µM), actives largely listed as inhibitors
# FLuc ctr PMP22: Biochemical FLuc counterscreen for small molecule modulators of PMP22 gene expression. Potency, µM (series often up to 57.5 µM), hits mostly inhibitors. AID 1508640, 2021. 690 tested, under 10 active. purified P. pyralis FLuc, luminescence, 10 min. shares compounds with PMP22 txn prim
# S16 viab conf: Cell viability qHTS assay in S16 Pmp22-F2sN cells - Confirmatory screen; shares compounds with PMP22 txn prim; S16 Schwann cells viability, CellTiter-Glo ATP luminescence, 24 h; Potency, µM (top dose mostly 57.5 µM), hits mostly cytotoxic; hit rate 7% among 690; AID 1508641, 2021
# PMP22 txn conf: Cell-based coincidence reporter assay to measure PMP22 gene transcription in S16 Pmp22-F2sN cells - Confirmatory screen; shares compounds with PMP22 txn prim; S16 Schwann cells Pmp22-F2sN, dual luciferase, 24 h; Potency, µM (series often up to 57.5 µM), actives largely listed as inhibitors; hit rate 22% among 690; active = clear falling dose curves in both reporters; inconclusive = both reporters move, but less clearly or upward; inactive = either reporter flat; the % is the FLuc reporter signal
# PMP22 prot conf: Cell-based HiBiT reporter assay to measure PMP22 protein expression in S16 Pmp22-HiBiT cells - Confirmatory screen; shares compounds with PMP22 txn prim; S16 Schwann cells Pmp22-HiBiT, luminescence, 48 h; Potency, µM (titrated, usually from 27.9 µM), actives largely listed as inhibitors; 95 tested, under 10 active
# Hits are given with their value; i = inactive; ? = inconclusive; nt = no result shown; [ ] = dose if it differs, or a comment. Unless noted, calls come from the whole dose curve; as a rule, active = well fitted curve in the direction sought with a large enough effect; inconclusive = small, poorly fitted or top-dose-only effect, or another doubt; inactive = no such curve, though single readings can be large; an effect the other way counts as inactive or inconclusive.
SMILES,NTMT1 inh,GALC G270D up,SKOV3 invasion,mTORC1 inh,PMP22 txn prim,S16 viability,NLuc saturating,NLuc Km counter,FLuc ctr PMP22,S16 viab conf,PMP22 txn conf,others
COc1cc2ncnc(Nc3ccc(O)cc3)c2cc1OC,i,nt,nt,nt,nt,nt,nt,nt,nt,nt,nt,
CC(=O)O[C@@H]1C[C@@H](OC(C)=O)C(C)(C)/C=C/[C@H](C)[C@H](OC(C)=O)[C@@]2(O)C[C@H](C)[C@H](OC(=O)c3ccccc3)[C@@H]2/C=C/1C,i[12.6 µM],nt,nt,nt,nt,nt,nt,nt,nt,nt,nt,
CCOc1ccccc1CNC(=O)CCn1c(=O)c2cccn2c2ccc(F)cc21,i,i,i,?,14µM,i,i,i,i,i,?,
COc1ccccc1CNC(=O)Cn1c(=O)ccc2cc(S(=O)(=O)N3CCC(C)CC3)ccc21,i,i,i,?,i,i,nt,nt,nt,nt,nt,
O=C(Nc1ccc2nc(SCCOc3ccccc3Cl)sc2c1)c1ccc2c(c1)OCO2,i,i,i,i,i,i,nt,nt,nt,nt,nt,
Cn1c(=O)c2c(nc(CN3CCN(C(=O)C4CC4)CC3)n2Cc2cccc(F)c2)n(C)c1=O,i,nt,nt,nt,nt,nt,nt,nt,nt,nt,nt,
CCOc1ccccc1CNC(=O)Cn1c(=O)c2cccn2c2ccc(F)cc21,i,i,i,i,?,i,nt,nt,nt,nt,nt,
CCOC(=O)c1ccc(NC(=O)Cc2ccc(-n3c(CC)nc4cccnc43)cc2)cc1,i,i,i,i,?,i,i,?,i,?,i,
COc1c(O[C@@H]2O[C@H](CO)[C@@H](O)[C@H](O)[C@H]2O)c(CCC(=O)O)cc2ccoc12,i,nt,nt,nt,nt,nt,nt,nt,nt,nt,nt,
Cc1ccc(OCCSc2nc3ccc(NC(=O)c4ccc5c(c4)OCO5)cc3s2)cc1,?,i,i,i,14µM,i,i,i,i,?,?,
COc1ccc(NC(=O)Cn2c(=O)cc(C)c3c(C)nn(C)c32)cc1,?,i,i,i,15.8µM,i,i,i,i,i,i,
Cc1ccc(C)c(Nc2nn3c(=O)c4ccc(C(=O)NCc5cccs5)cc4nc3s2)c1,?,i,i,?,13µM,?,i,?,i,?,?,
Cc1ccc(C)c(NC(=O)C2CCCN(S(=O)(=O)c3c(C)noc3/C=C/N(C)C)C2)c1 (stereo not given),i,i,i,i,?,i,?,?,i,i,i,
COc1ccccc1CNC(=O)Cn1c(=O)oc2cc(S(=O)(=O)N3CCC(C)CC3)ccc21,i,i,i,i,13µM,?,i,i,i,i,i,
CCc1ccc(NCc2cc3cc(OC)c(OC)cc3n(CC(=O)Nc3cc(C)ccc3C)c2=O)cc1,?,?,i,i,11µM,i,i,i,i,i,?,
CC(=O)c1c(C)oc2ccc(N(C(=O)Oc3ccccc3)S(=O)(=O)c3ccc(C(C)(C)C)cc3)cc12,i,i,i,i,12.7µM,i,i,i,i,i,?,
COc1ccccc1C(=O)CC1(O)C(=O)N(CC(N)=O)c2ccccc21 (stereo not given),i,i,i,i,i,i,nt,nt,nt,nt,nt,
CC1=C(C(=O)Nc2ccccc2)C(c2cc(Br)ccc2F)n2ncc(C(=O)Nc3ccccc3)c2N1 (stereo not given),i,i,i,i,i,i,nt,nt,nt,nt,nt,
Cc1ccccc1Nc1nn2c(=O)c3ccc(C(=O)NCc4ccccc4)cc3nc2s1,i,i,i,i,?,i,nt,nt,nt,nt,nt,
COc1ccc(Nc2ncc(C(=O)N3CCN(c4cccc(Cl)c4)CC3)c3ccccc23)cc1,i,i,i,i,14µM,i,?,i,i,i,?,
CC(=O)Nc1cccc(-c2nnc(SCC(=O)c3cc([N+](=O)[O-])ccc3Cl)o2)c1,i,i,i,?,14.1µM,i,12.2µM,7.69µM,?,?,18.3µM,
O=C(NCCc1ccccc1)c1ccc(CSc2nc3cccnc3n2Cc2ccccc2F)cc1,i,i,i,i,?,?,nt,nt,nt,nt,nt,
COC(=O)c1c(-c2ccc(Cl)cc2)noc1N1CCN(c2cccc(OC)c2)CC1,i,i,i,i,6.96µM,?,?,i,i,i,11.5µM,
C[C@@H]1O[C@@H](O[C@H]2[C@H](O[C@H]3CC[C@@]4(C)C(CC[C@]5(C)C4CC=C4[C@@H]6CC(C)(C)CC[C@]6(C(=O)O)CC[C@]45C)[C@]3(C)CO)OC[C@H](O)[C@@H]2O)[C@H](O)[C@H](O[C@@H]2OC[C@@H](O)[C@H](O)[C@H]2O)[C@H]1O (stereo not given in full),i[12.6 µM],nt,nt,nt,nt,nt,nt,nt,nt,nt,nt,
CCc1ccc(NC(=O)CC2C(=O)OCCN2CC)cc1 (stereo not given),i,i,i,?,15µM,?,i,i,i,i,?,
Cc1ccc(F)cc1NC(=O)CSc1nc(-c2cccs2)cc(C(F)(F)F)n1,i,i,i,?,14.1µM,i,i,i,i,i,i,
CCCC1=Nc2cc(C(=O)NC3CCCCC3)ccc2Sc2ccc(C)cc21,i,i,i,i,0.897µM,i,i,i,i,i,2.89µM,PMP22 prot conf=?

# Bioassay records (PubChem BioAssay)
